Test results from PubChem BioAssay AID720605 (Broad Institute, 2013).
Measured potencies and affinities stand elsewhere. Active and inactive are the calls of the source.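 The calls were made as follows: active = cell viability signal falls with a fitted half-maximal concentration within twice the top dose at all three treatment times; inconclusive = treatment times give differing calls; inactive = every treatment time called inactive.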

Test: U-251 glioblastoma cell viability loss, dose response, HRAS target identification, Alamar Blue fluorescence, 8/24/48 h, dry powder (AID 720605)
Settings: U-251 glioblastoma viability, 8-48 h; series mostly up to 35 µM

Cc1onc(C(=O)N2CCN(C(c3ccncc3)c3ccncc3)CC2)c1[N+](=O)[O-]
outcome: inactive

CCC(=O)N(c1ccc(OC)c(Cl)c1)C(C(=O)NCCc1ccccc1)c1cccs1 (configuration not stated)
outcome: inactive
